Holding throughout (assay): yeast three-hybrid, YBZ-1, SC-Leu-His + 0.5 mM 3-AT, 4 days
Details in all cases: tags: N-Gal4 AD-HA kept; label: inside an RPR1-promoter hybrid RNA with tandem MS2 sites; ssRNA

For one assay, the target named is PUM1 PUF domain R5-FRN (Homo sapiens, UniProt Q14671 828-1176, C1007F;Q1011N). The procedure, abridged:
(§1)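 Repeat regions from input (SC-Leu) and selection (SC-Leu-His + 0.5 mM 3-AT) plates were PCR-amplified and Illumina-sequenced after four days of growth. The cells were strain YBZ-1 with a LexA–MS2 coat fusion and a HIS3 reporter, co-expressing Pumilio-1 PUF domain libraries and matching RNA elements from a centromeric plasmid. The interaction score is the log change in variant frequency from input to selection, taken in log2 with a pseudocount of 1 for absent variants.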

The next assay has as its target PUM1 PUF domain R5-YRR (Homo sapiens, UniProt Q14671 828-1176, C1007Y;Q1011R). The procedure, abridged:
as §1

The target in a further assay is PUM1 PUF domain R5-RYL (Homo sapiens, UniProt Q14671 828-1176, C1007R;R1008Y;Q1011L). The procedure, abridged: as §1
The target of the next assay is PUM1 PUF domain R8-FFR (Homo sapiens, UniProt Q14671 828-1176, N1122F;Y1123F;Q1126R). A digest of the protocol: as §1
The next assay concerns the target T1, PUM1 PUF domain R6-AYR (Homo sapiens, UniProt Q14671 828-1176, N1043A;Q1047R).
T1 sequence: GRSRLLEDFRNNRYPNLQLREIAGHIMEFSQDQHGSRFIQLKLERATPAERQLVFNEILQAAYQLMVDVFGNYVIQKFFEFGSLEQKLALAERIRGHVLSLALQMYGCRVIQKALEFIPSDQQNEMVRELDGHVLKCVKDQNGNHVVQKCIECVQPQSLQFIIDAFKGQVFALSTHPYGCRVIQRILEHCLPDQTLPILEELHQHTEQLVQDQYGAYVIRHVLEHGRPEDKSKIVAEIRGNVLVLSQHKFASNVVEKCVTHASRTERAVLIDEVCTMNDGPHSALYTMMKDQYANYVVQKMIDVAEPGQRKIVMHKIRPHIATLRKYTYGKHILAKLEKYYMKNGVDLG
A digest of the protocol: as §1

In a further assay the target is PUM1 PUF domain R8-SYP (Homo sapiens, UniProt Q14671 828-1176, N1122S;Q1126P). A digest of the protocol: as §1
The target in the next assay is T2, PUM1 PUF domain R6-FYL (Homo sapiens, UniProt Q14671 828-1176, N1043F;Q1047L).
T2 sequence: T1 sequence with A216F, R220L
A digest of the protocol: as §1

The target of the next assay is PUM1 PUF domain R8-LFR (Homo sapiens, UniProt Q14671 828-1176, N1122L;Y1123F;Q1126R). The procedure, abridged:
as §1

The next assay concerns the target T3, PUM1 PUF domain R6-IYC (Homo sapiens, UniProt Q14671 828-1176, N1043I;Q1047C).
T3 sequence: T1 sequence with A216I, R220C
The procedure, abridged:
as §1

In another assay the target is PUM1 PUF domain R4-RVY (Homo sapiens, UniProt Q14671 828-1176, N971R;H972V;Q975Y). The procedure, abridged:
as §1

For a further assay, the target named is PUM1 PUF domain R8-RWA (Homo sapiens, UniProt Q14671 828-1176, N1122R;Y1123W;Q1126A). The procedure, abridged:
as §1

Another assay has as its target PUM1 PUF domain R3-APS (Homo sapiens, UniProt Q14671 828-1176, C935A;R936P;Q939S). A digest of the protocol:
as §1

The target in a further assay is PUM1 PUF domain R7-QRK (Homo sapiens, UniProt Q14671 828-1176, S1079Q;N1080R;E1083K). A digest of the protocol:
as §1

The target in the next assay is PUM1 PUF domain R8-KYR (Homo sapiens, UniProt Q14671 828-1176, N1122K;Q1126R). The procedure, abridged:
as §1

The target in another assay is PUM1 PUF domain R3-IWK (Homo sapiens, UniProt Q14671 828-1176, C935I;R936W;Q939K). The procedure, abridged: as §1
The target of another assay is PUM1 PUF domain R1-RRT (Homo sapiens, UniProt Q14671 828-1176, S863R;Q867T). A digest of the protocol: as §1
Sequence of PUM1 PUF domain R1-RRT (Q14671 828-1176 S863R/Q867T): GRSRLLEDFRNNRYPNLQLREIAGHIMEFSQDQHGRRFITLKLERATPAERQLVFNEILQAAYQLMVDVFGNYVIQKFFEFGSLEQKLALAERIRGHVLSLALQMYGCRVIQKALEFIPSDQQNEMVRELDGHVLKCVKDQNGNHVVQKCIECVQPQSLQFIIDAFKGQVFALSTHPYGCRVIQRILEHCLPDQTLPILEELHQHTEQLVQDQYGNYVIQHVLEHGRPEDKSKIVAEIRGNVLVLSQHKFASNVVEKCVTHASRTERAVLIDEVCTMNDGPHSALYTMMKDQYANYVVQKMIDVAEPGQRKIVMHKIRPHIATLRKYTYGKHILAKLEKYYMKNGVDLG
Another assay addresses PUM1 PUF domain R3-TVE (Homo sapiens, UniProt Q14671 828-1176, C935T;R936V;Q939E). The procedure, abridged:
as §1

Where a chain is given by its changes, count along the chain named.

On to “GGCUAGAACUAGUGGAUCCCCCGGCGCCCGGCGGCUCGAGCCCGGGUAAGUGUCAAUAGUCUGCAUGCCGCCGGGCGCCAUGCCUGCAGGUCGACUCUAGAAAACAUG”, for which the binding signal in the assay with PUM1 PUF domain R5-FRN was 2.94 log2 enrichment (interaction score); with PUM1 PUF domain R5-YRR, 3.31 log2 enrichment (interaction score); in the assay with PUM1 PUF domain R5-RYL it was 2.69 log2 enrichment (interaction score).
Regarding “GGCUAGAACUAGUGGAUCCCCCGGCGCCCGGCGGCUCGAGCCCGGGUAAGUGUAAAUAGUCUGCAUGCCGCCGGGCGCCAUGCCUGCAGGUCGACUCUAGAAAACAUG”, the binding signal is 4.42 log2 enrichment (interaction score) in the assay with PUM1 PUF domain R8-FFR; 6.13 log2 enrichment (interaction score) with PUM1 PUF domain R6-AYR; 4.16 log2 enrichment (interaction score) with PUM1 PUF domain R8-SYP; 3.73 log2 enrichment (interaction score) with PUM1 PUF domain R6-FYL; 4.31 log2 enrichment (interaction score) in the assay with PUM1 PUF domain R8-LFR; 3.57 log2 enrichment (interaction score) with PUM1 PUF domain R6-IYC. Also, the binding signal in the assay with PUM1 PUF domain R4-RVY is 5.94 log2 enrichment (interaction score); in the assay with PUM1 PUF domain R8-RWA it was 4.01 log2 enrichment (interaction score); with PUM1 PUF domain R5-FRN, 1.74 log2 enrichment (interaction score); with PUM1 PUF domain R5-YRR, 1.76 log2 enrichment (interaction score); in the assay with PUM1 PUF domain R3-APS, 3.64 log2 enrichment (interaction score).
“GGCUAGAACUAGUGGAUCCCCCGGCGCCCGGCGGCUCGAGCCCGGGUAAGUAUAAAUAGUCUGCAUGCCGCCGGGCGCCAUGCCUGCAGGUCGACUCUAGAAAACAUG”: in the assay with PUM1 PUF domain R7-QRK, the binding signal is 3.05 log2 enrichment (interaction score).
Regarding “GGCUAGAACUAGUGGAUCCCCCGGCGCCCGGCGGCUCGAGCCCGGGUAAGCGUAAAUAGUCUGCAUGCCGCCGGGCGCCAUGCCUGCAGGUCGACUCUAGAAAACAUG”, the binding signal is 4.67 log2 enrichment (interaction score) with PUM1 PUF domain R8-FFR, 4.59 log2 enrichment (interaction score) with PUM1 PUF domain R8-LFR, 4.94 log2 enrichment (interaction score) with PUM1 PUF domain R8-RWA and 6.62 log2 enrichment (interaction score) with PUM1 PUF domain R8-KYR.
Turning to “GGCUAGAACUAGUGGAUCCCCCGGCGCCCGGCGGCUCGAGCCCGGGUAAGUGUAAUUAGUCUGCAUGCCGCCGGGCGCCAUGCCUGCAGGUCGACUCUAGAAAACAUG”, in the assay with PUM1 PUF domain R3-IWK, the binding signal was 3.81 log2 enrichment (interaction score).
For the sequence “GGCUAGAACUAGUGGAUCCCCCGGCGCCCGGCGGCUCGAGCCCGGGUAAGUGUAAAUGGUCUGCAUGCCGCCGGGCGCCAUGCCUGCAGGUCGACUCUAGAAAACAUG”, in the assay with PUM1 PUF domain R1-RRT, the binding signal is 1.65 log2 enrichment (interaction score).
With “GGCUAGAACUAGUGGAUCCCCCGGCGCCCGGCGGCUCGAGCCCGGGUAAGUGUAAGUAGUCUGCAUGCCGCCGGGCGCCAUGCCUGCAGGUCGACUCUAGAAAACAUG”, the binding signal in the assay with PUM1 PUF domain R3-TVE was 6.09 log2 enrichment (interaction score).

These data come from article PMC8384837, “Expanding the binding specificity for RNA recognition by a PUF domain”.
